Assay results published in PubChem BioAssay AID687014 (The Scripps Research Institute Molecular Screening Center, 2013).
About 6,800 (1.8%) of roughly 370,000 compounds were called active. This is one part of a sample in which actives are shown more often than they occur.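 Rule for the calls: active = activation above a cutoff set at the mean of all screened compounds plus 3 SD (cut at about 10% in these data); inactive = the rest.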

tested on: Nuclear hormone receptor DAF-12 (Heterodera glycines), GAL4 fusion; assay: H. glycines DAF-12 receptor agonists, primary screen, cell-based, luminescence, HEK293, GAL4 fusion, UAS-luciferase (AID 687014); conditions: HEK293 GAL4-hgDAF12 UAS-luciferase reporter, agonist luminescence; at 6.8 µM; active compounds read high; normalized to butyrate control;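 note: 0% = DMSO wells and 100% = sodium butyrate wells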

| Compound | activation |
| --- | --- |
| COc1ccc(C(=O)/C=C/c2ccc(-c3ccccc3)cc2)cc1CSCC(=O)O | -3.73% (inactive) |
| CN(C)c1ccc(/C=N/NC(=O)c2ccc(Cn3cc(Br)cn3)o2)cc1 | 5.9% (inactive) |
| Nc1ncnc2c1ncn2[C@@H]1O[C@H](C(=O)N[C@@H](CCc2ccccc2)C(=O)NCC(=O)N2CCOCC2)[C@@H](O)[C@H]1O | 1.87% (inactive) |
| CN(C)S(=O)(=O)c1ccc2oc(SCC(=O)Nc3ccccc3F)nc2c1 | 15.5% (active) |
| O=C(NCCc1ccc(F)cc1)c1ccc(S(=O)(=O)N2CCCCC2)cc1 | -1.32% (inactive) |
| O=C(NC(CC(=O)N1CCN(c2ccccc2)CC1)c1ccccc1)c1ccccc1Cl (stereo not drawn) | -0.02% (inactive) |
| CC(C)Oc1ccc(C(=O)NCC(=O)Nc2ccc3c(c2)CCC3)cc1 | 2.22% (inactive) |
| O=C(CN1CCc2cc3c(cc2C1)OCCCO3)Nc1ccccc1 | -3.88% (inactive) |
| COc1ccc(NC(=O)c2c(C)oc3c2CCCC3)cc1 | 3.38% (inactive) |
| CCOC(=O)[C@H]1CCC[C@@H](NS(=O)(=O)c2ccc(NC(C)=O)cc2)C1 | 1.29% (inactive) |
| N#Cc1ccsc1NC(=O)CN1CCCCC1 | -0.08% (inactive) |
| C[C@@H](CN1C2=NC[C@@H](Cc3ccccc3)N2C[C@H]1Cc1ccc(O)cc1)NC(=O)CCC1CCCCC1 | 1.3% (inactive) |
| COC(=O)c1ccc(NC(=S)NN2CCOCC2)cc1 | 10.6% (active) |
| CCCOc1ccc(C(=O)NCCc2ccccc2)cc1 | 18.9% (active) |
| O=C(Nc1ccc2oc(-c3ccccc3F)nc2c1)c1ccco1 | 14.8% (active) |
| O=C(CSc1nc2ccccc2s1)NN=Cc1ccc(O)cc1O | -1.39% (inactive) |
| C=C1C(C(C)C)N(C)C2=NC(c3ccccc3)CC(=O)N12 (stereo not drawn) | -2.06% (inactive) |
| O=C(Nc1ccc(S(=O)(=O)N2CCCC2)cc1Cl)C1=COCCO1 | -1.4% (inactive) |
| COc1ccc(-c2cn3ccsc3n2)cc1 | 14.1% (active) |
| COc1ccccc1C1C(C(N)=O)=C(C)Nc2nc(CCCO)nn21 (stereo not drawn) | 0.62% (inactive) |
| Cc1ccc2cc(/C=N/Nc3ccc(C(=O)O)cc3)c(Cl)nc2c1 | 11.9% (active) |
| CC(=O)Nc1ccc(NC(=O)CSc2nnnn2C2CCCCC2)cc1 | 0.66% (inactive) |

| Compound | activation |
| --- | --- |
| Cc1ccccc1CN1CCCCC(NC(=O)c2cccc(C#N)c2)C1=O (stereo not drawn) | -2.73% (inactive) |
| O=C(NC1CCCC1)C1CSCCS(=O)(=O)N1Cc1ccccc1 (stereo not drawn) | 2.17% (inactive) |
| O=C(N[C@H](Cc1ccccc1)C(=O)N1CCCN(Cc2cccs2)CC1)[C@H]1O[C@@H](n2ccc(=O)[nH]c2=O)[C@H](O)[C@@H]1O | -0.37% (inactive) |
| CCCCn1nc(C(=O)N2CCc3ccccc32)c2ccccc2c1=O | -0.16% (inactive) |
| COC(=O)[C@@]12CCCCC=C1N(CCc1ccc(Cl)cc1)C(=O)[C@H]2CC(=O)NCc1ccc(OC)c(OC)c1 | -3.28% (inactive) |
| CC(C(=O)N=Nc1c(O)n(C)c2ccc(Br)cc12)n1cnc2ccccc2c1=O (stereo not drawn) | 0.17% (inactive) |
| CC1=C(C(=O)NC2CC(C)(C)Cc3c2cnn3-c2ccc(C)cc2)OCCO1 (stereo not drawn) | -2.28% (inactive) |
| COC(=O)C1=C(C)N(Cc2ccccc2C(F)(F)F)C(=NCc2ccc(C(F)(F)F)cc2)NC1c1ccc(F)cc1 (stereo not drawn) | 0.87% (inactive) |
| O=C(Cc1ccc(Cl)cc1)NC(=S)Nc1ccccc1O | 3.46% (inactive) |
| O=C(N/N=C/c1ccc(O)c(O)c1)C1c2ccccc2Oc2ccccc21 | -0.99% (inactive) |
| COc1cc(NC(=O)C2CCCN(S(=O)(=O)c3ccc(C(C)(C)C)cc3)C2)cc(OC)c1 (stereo not drawn) | 4.12% (inactive) |
| Cc1cccc(OCC(=O)Nc2ccccc2F)c1 | 11.4% (active) |
| O=C(NCCCN1CCOCC1)c1cc(-c2ccccc2F)no1 | 14.2% (active) |
| O=C(NN=Cc1ccccc1)c1ccccc1 | 12.9% (active) |
| COc1cc2c(cc1OC)/C(=C/C(=O)c1ccc(NC(C)=O)cc1)NCC2 | 0.96% (inactive) |
| C[C@H]1[C@H](NC(=O)c2cccc(N(C)C)c2)CC[C@@]23CCCN2C(=O)CCC[C@@H]13 | 4.78% (inactive) |
| O=C(Nc1ccc2c(c1)OCO2)C1CC(c2c(F)cccc2Cl)=NO1 (stereo not drawn) | 7.76% (inactive) |
| CCOc1cc(/C=N/O)ccc1OCc1ccccc1F | 1.1% (inactive) |
| CC(C)CSc1nnc(-c2cccnc2)n1Cc1ccccc1 | 0.98% (inactive) |
| O=C(Oc1cccc(NC2=NS(=O)(=O)c3ccccc32)c1)c1ccncc1 | -1.92% (inactive) |
| CCCOc1ccccc1-c1nc(SCCC(=O)O)n[nH]1 | -0.41% (inactive) |
| Cc1csc(NC(=O)CSc2nc(=O)n(CCCN(C)C)c3c2CCC3)n1 | -0.31% (inactive) |

| Compound | activation |
| --- | --- |
| C/C(=C(\C#N)C(=O)NCCCN1CCOCC1)N(C)C | -0.63% (inactive) |
| O=C(Nc1ccc2c(c1)CCC2)c1ccc(Br)s1 | 19.2% (active) |
| CCOc1ccc(-c2nnc(-c3ccco3)o2)cc1 | 13.6% (active) |
| COc1ccc(CN2C[C@H]3CON(C)[C@H]3C[C@H]2c2ccc(-c3cccc(F)c3)cc2)cc1 | -1.7% (inactive) |
| Cc1ccc(S(=O)(=O)N(C)C)cc1NC(=O)COC(=O)C1COc2ccccc2O1 (stereo not drawn) | 1.41% (inactive) |
| O=S1(=O)c2ccc(Br)cc2OC[C@@H](Cc2ccccc2)N1Cc1cn(Cc2ccco2)nn1 | -2.95% (inactive) |
| O=C(c1ccccc1)c1ccc(-c2ccccc2C(=O)NC2CCCCN(Cc3ccc(Cl)cc3)C2=O)cc1 (stereo not drawn) | 3.48% (inactive) |
| CC(=O)N1CCCN(C2=Nc3ccccc3Sc3ccccc32)CC1 | -3.68% (inactive) |
| Cc1ccc2c(c1)N(CC(=O)NCCc1ccc(Cl)cc1)C(=O)c1cccnc1O2 | 0.09% (inactive) |
| Cc1ccc(OCc2nc3ccccc3n2C)cc1 | 13.2% (active) |
| CCOc1ccccc1/C=N/Nc1nc2ccccc2o1 | 10.6% (active) |
| N#Cc1c(NC(=O)C2CC(Cl)=CCC2C(=O)O)sc2c1CCCCC2 (stereo not drawn) | -1.72% (inactive) |
| COc1ccc(NCc2nnc(SCc3ccccc3)n2-c2ccc(OC)cc2)cc1 | 1.53% (inactive) |
| O=C(N/N=C/c1ccoc1)c1ccc(Cl)cc1Cl | 5.04% (inactive) |
| COC(=O)[C@]12C[C@H](CC(=O)NCCC(C)C)C(=O)N(CCc3ccc(OC)c(OC)c3)C1=C[C@H](C(C)(C)C)O[C@@H]2C | 0.69% (inactive) |
| Cc1ccc(-n2ncc3c(=O)n(-c4ccc(C)c(C)c4)c(-c4ccco4)nc32)cc1 | 3.84% (inactive) |
| CN1CCc2ccccc2C1Cc1ccccc1NC(=O)c1sc2ccccc2c1Cl (stereo not drawn) | 5.85% (inactive) |
| Cc1ccc(S(=O)(=O)N(NC2=NS(=O)(=O)c3ccccc32)C(=O)c2ccccc2)cc1 | 0.43% (inactive) |
| CCOC(=O)c1ccc2c(c1)nc(SCC(=O)NC(C)C)n2CC | -0.22% (inactive) |
| COCCNC(=O)c1ccc(-n2c(SCc3cccnc3)nc3ccccc3c2=O)cc1 | -1.1% (inactive) |
| CCC(=O)Nc1ccc2c(c1)C(=O)N(C)[C@@H]1CC[C@@H](CC(=O)NCCc3ccccc3)O[C@H]1CO2 | 0.93% (inactive) |
| Cc1cc(C)n2ncc(C(=O)Nc3ccc4c(c3)OCCO4)c2n1 | 4.4% (inactive) |

| Compound | activation |
| --- | --- |
| Cc1cc(=O)n2nc(N3CCCC(C(=O)N4CCN(C)CC4)C3)sc2n1 (stereo not drawn) | -0.62% (inactive) |
| O=C(NCCC1=CCCCC1)c1ccc(-n2cncn2)cc1 | 11.6% (active) |
| CCc1ccc(Oc2coc3cc(O)ccc3c2=O)cc1 | 2.19% (inactive) |
| O=C(Nc1cc(F)cc(F)c1)OC1CCC12CCC(c1ccccc1)CC2 (stereo not drawn) | 2.34% (inactive) |
| COc1ccccc1NC(=O)C(C)OC(=O)c1ccc(-n2cnnn2)cc1 (stereo not drawn) | -3.02% (inactive) |
| CCCCCCN1CCS(=O)(=O)N(Cc2ccc(C(F)(F)F)cc2)C(C(=O)OC)C1 (stereo not drawn) | 1.39% (inactive) |
| CN1CCCCC(NC(=O)C(C)(C)C)C1=O (stereo not drawn) | -0.75% (inactive) |
| Cc1ccc(COc2ccc(/C=N/NC(=O)CN3CCCCC3)cc2)cc1 | 10.7% (active) |
| O=C(NCCOc1ccccc1)c1ccccc1F | 15% (active) |
| O=C(CSc1nc2sc3c(c2c(=O)n1-c1ccccc1)CCCC3)NN=Cc1ccc(OCc2ccccc2)cc1 | 4.38% (inactive) |
| O=C(CCOc1ccccc1)NCc1ccccc1 | 0.5% (inactive) |
| CCOC(=O)c1csc(CCNC(=O)c2oc3c(Cl)cc(C)cc3c2C)n1 | 1.98% (inactive) |
| CCc1ccc(CNC(=O)CCc2nc(-c3cccs3)no2)cc1 | 1.81% (inactive) |
| CC(C)[C@@H](C)/C=C/[C@@H](C)[C@H]1CC[C@@H]2[C@]1(C)CCC1[C@]23C=C[C@]2(C[C@@H](O)CC[C@]12C)N(c1ccc([N+](=O)[O-])cn1)O3 (stereo partly drawn) | 0.26% (inactive) |
| Cc1cc(Cl)ccc1OCc1nc(-c2ccncc2)no1 | 14% (active) |
| COc1ccc(/C=C2\CC3(OC(C)=O)CCCN2C3)cc1 (stereo not drawn) | -5.68% (inactive) |
| Cn1c(SCC(=O)NC2CCCCC2)nnc1-c1cc2ccccc2o1 | 4.2% (inactive) |
| CCC1CCc2c(sc(NC(C)=O)c2C#N)C1 (stereo not drawn) | -1.78% (inactive) |
| Cc1ccccc1NC(=O)Cn1nnc(-c2ccccc2F)n1 | -1.63% (inactive) |
| c1ccc(-c2ccc3c(c2)NC(C2Nc4cc(-c5ccccc5)ccc4O2)O3)cc1 (stereo not drawn) | -0.29% (inactive) |
| CC(C)(C)c1ccc(/C=C/C(=O)Nc2ncccn2)cc1 | 16.6% (active) |
| CC(=NNC(N)=O)c1ccc(Cl)c(-n2cccc2)c1 | 1.64% (inactive) |
